We go through 28 molecules from ChEMBL document CHEMBL1157539, “Thousands of chemical starting points for antimalarial lead identification” (Nature, 2010).

SMILES strings stand for the structures.

Format in all cases: functional
In assay [1] the test system is Plasmodium falciparum. As to the kind of experiment: GSK_TCMDC: Inhibition of Plasmodium falciparum 3D7 in whole red blood cells, using parasite LDH activity as an index of growth. Test compounds present at 2uM.
The subject of assay [2] is Plasmodium falciparum. As to the kind of experiment: GSK_TCMDC: Inhibition of Plasmodium falciparum Dd2 in whole red blood cells, using parasite LDH activity as an index of growth. Test compounds present at 2uM.
The subject of assay [3] is HepG2. As to the kind of experiment: GSK_TCMDC: Percent inhibition of human HepG2 cell line. Test compounds present at 10uM.

The term Inhibition denotes the share of the control response that was lost under treatment. Read a high Inhibition as a response far below the control. As for `FC(F)(F)c1ccc2[nH]c(-c3cccc(-c4cccc(CNCCc5ccncc5)c4)c3)nc2c1.O=C(O)C(F)(F)F`, the Inhibition in assay [1] was 99%; in assay [2], 97%; in assay [3], 31%.
For `CCNc1cc(C(=O)N[C@@H](Cc2ccccc2)[C@H](O)CNC2C3CC4CC(C3)CC2C4)cc(N2CCCCS2(=O)=O)c1.Cl` (some centres undefined), in that order: 97%, 96% and 0%.
For `Cc1ccc2c(=NN=Cc3cccc(Cl)c3)cc(C)[nH]c2c1`, in that order: 96%, 52% and 50%.
`COc1ccc(CCN(C)CCCOc2ccc(NC(=O)c3cccc4c(=O)c5ccccc5[nH]c34)cc2)cc1OC`: the Inhibition in assay [1] is 94%; in assay [2], 45%; in assay [3], 80%.
For `CCOc1ccccc1CCNC(C)Cc1ccc(C(=O)Nc2ccc(CC(C)NCCc3cccc(Cl)c3)cc2)cc1` (centres undefined), in that order: 97%, 59% and 100%.
Regarding `COc1cc(NCCCCCNc2cc(Cl)nc3ccccc23)nc2ccccc12`, the Inhibition in assay [1] is given as 100%; in assay [2], 54%; in assay [3], 17%.
For `CCCCCCP(=O)(COc1ccc(CCN(CC(O)COc2cccc3[nH]c(C(N)=O)cc23)CC(O)COc2cccc3[nH]c(C(N)=O)cc23)cc1)OCCCC` (centres undefined), in that order: 99%, 97% and 0%.
For `CC(C)(C)C(=O)Oc1ccc(CC2NCCc3cc(OC(=O)C(C)(C)C)c(OC(=O)C(C)(C)C)cc32)cc1OC(=O)C(C)(C)C` (centres undefined), in that order: 97%, 96% and 3%.
The matching figures for `c1ccc(CNc2nc(NCCN3CCCCC3)nc3ccccc23)cc1`: 87%, 8% and 19%.
Regarding `CCCCOc1c(CCNCCCCNCCc2cc(F)c3ccccc3c2OCCCC)cc(F)c2ccccc12.CS(=O)(=O)O`, the Inhibition amounted to 96% in assay [1], 78% in assay [2] and 97% in assay [3].
The matching figures for `O=C(c1ccc(Cl)cc1)C1CCCN(C2CCN(CCc3ccccc3)CC2)C1` (centres undefined): 96%, 51% and 37%.
Take `COc1ccccc1-c1ccc2nnc(SCC(=O)Nc3ccc4c(c3)OCCO4)n2n1`: the Inhibition was 99% in assay [1], 5% in assay [2] and 9% in assay [3].
For `CCN(CC)S(=O)(=O)c1ccc(C(C)NC(=O)c2ccccc2COc2ccccc2)cc1` (centres undefined), in that order: 100%, 89% and 0%.
As to `CCn1c(-c2nonc2N)nc2c(-c3cccc(NC(=O)Nc4ccc(Cl)cc4)c3)ncc(OCCCN)c21.O=C(O)C(F)(F)F`, the figures for the Inhibition in assay [1], in assay [2] and in assay [3] were 96%, 72% and 26%, respectively.
For `O=C(O)C(F)(F)F.O=S(=O)(NCCN1CCCC1)c1ccc(-c2cccc(CNC3Cc4ccccc4C3)c2)cc1`, in that order: 99%, 57% and 55%.
Turning to `Cn1nc(-c2ccccc2F)c2cc(C(=O)Nc3cccnc3)sc21`, the results for the Inhibition in assay [1], in assay [2] and in assay [3] were 92%, 82% and 5%, respectively.
The matching figures for `O=C(NC1CCN(Cc2ccccc2)CC1)c1ccc(-c2nc3cc(Cl)c(Cl)cc3[nH]2)s1`: 100%, 99% and 17%.
As for `Oc1ccccc1CNC1CCCCC1NCc1ccccc1O` (centres undefined), the Inhibition in assay [1] is 96%; in assay [2], 66%; in assay [3] it was 53%.
For `O=C1C(c2ccccc2)=C(Nc2ccc(Cl)cc2)c2ccccc21`, in that order: 91%, 59% and 5%.
As for `Cc1cc(N2C(N)=NC(N)=NC2(C)C)ccc1Cl.Cl`, the Inhibition came out at 95% in assay [1], 0% in assay [2] and 66% in assay [3].
For `Cc1cc(N[C@@H](CC(C)C)C(=O)NCc2cccs2)nc(Nc2ccccc2)n1.O=C(O)C(F)(F)F`, in that order: 100%, 57% and 18%.
The matching figures for `CS(=O)(=O)Cc1cccc(Nc2ncc(Cl)c(Nc3cccnc3C(N)=O)n2)c1.Cl`: 96%, 97% and 56%.
The matching figures for `CCc1cn(CCOC)c2ccc(C(=O)N[C@@H](Cc3ccccc3)[C@H](O)CNC(C)(C)CCCC(C)C)cc12.O=CO`: 98%, 98% and 35%.
Take `O=C(Cc1ccc[n+]([O-])c1)Nc1ccc(-c2cccc(-c3nc4cc(C(F)(F)F)ccc4[nH]3)c2)cc1`: the Inhibition in assay [1] is recorded as 92%; in assay [2], 49%; in assay [3] it was 16%.
The matching figures for `O=C(Nc1c(F)cccc1F)c1cccc(-c2nn3ccccc3c2-c2ccnc(Nc3cccc(-c4cnco4)c3)n2)c1`: 95%, 94% and 96%.
The matching figures for `Fc1ccc(NC(=S)NCCc2ccccc2)cc1`: 99%, 0% and 0%.
For `COc1cc2ncnc(Nc3ccc4nc(-c5ccccc5)[nH]c4c3)c2cc1OC.Cl`, in that order: 92%, 32% and 15%.
As for `CC(C)(C(=O)Nc1ccc(N2CCC3(CCCN(CC4CC4)C3)CC2)c(Cl)c1)c1cccc(C(F)(F)F)c1`, the Inhibition turned out to be 92% in assay [1], 0% in assay [2] and 27% in assay [3].
